Several values for one entry are separate records, joined by “and”; a condition that tells them apart may be missing. Equal values may be shown once. The whole screen tested about 5,500 compounds, of which about 2,000 (36%) were called active. Not shown: some 18% with an inconclusive outcome. Rule as the data show it: active = normalized growth mostly below about 0.91 (no sharp cut-off); inconclusive = no clear call, values can overlap the other calls; inactive = mostly above about 0.92. Some of the results follow.
Test: chemical genetic growth profiling, strain panel (AID 1159580);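 also: tested at 20 µM; growth read once vehicle control cultures reached saturation at 30 °C; 1 = growth at the plate median or of vehicle wells; lower values mean less growth of the strain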
Conditions: S. cerevisiae deletion strains, growth OD

Measured: normalized growth

NC(=O)NC1NC(=O)NC1=O (configuration not stated)
inactive: locus YAL013W, strain DEP1, active compounds read low 0.994 | locus YAL021C, strain ccr4, active compounds read low 0.995 | locus YAL026C, strain drs2, active compounds read low 1 | locus YAL030W, strain snc1, active compounds read low 0.999 | locus YBL061C, strain skt5, active compounds read low 1 | locus YBR009C, strain hhf1, active compounds read low 0.999 | locus YBR021W, strain FUR4, active compounds read low 0.996 | locus YBR023C, strain chs3, active compounds read low 1 | locus YBR171W, strain sec66, active compounds read low 1.01 | locus YBR229C, strain ROT2, active compounds read low 0.987 | locus YBR231C, strain swc5, active compounds read low 0.996 | locus YBR279W, strain paf1, active compounds read low 1.01 | locus YCL011C, strain gbp2, active compounds read low 1.01 | locus YCL016C, strain dcc1, active compounds read low 1 | locus YCL029C, strain bik1, active compounds read low 0.976 | locus YCL061C, strain MRC1, active compounds read low 0.995 | locus YCL069W, strain vba3, active compounds read low 1.01 | locus YCR088W, strain abp1, active compounds read low 0.995 | locus YDL005C, strain med2, active compounds read low 1 | locus YDL035C, strain GPR1, active compounds read low 1.01 | locus YDL040C, strain nat1, active compounds read low 0.999 | locus YDL074C, strain BRE1, active compounds read low 1.01 | locus YDL101C, strain DUN1, active compounds read low 0.981 | locus YDL134C, strain PPH21, active compounds read low 0.982 | locus YDL185W, strain tfp1, active compounds read low 0.982 | locus YDL192W, strain arf1, active compounds read low 0.988 | locus YDR001C, strain nth1, active compounds read low 1.01 | locus YDR069C, strain doa4, active compounds read low 1 | locus YDR101C, strain arx1, active compounds read low 0.98 | locus YDR137W, strain rgp1, active compounds read low 0.991 | locus YDR150W, strain NUM1, active compounds read low 0.998 | locus YDR159W, strain sac3, active compounds read low 0.995 | locus YDR162C, strain NBP2, active compounds read low 0.992 | locus YDR195W, strain ref2 0.998 | locus YDR297W, strain sur2, active compounds read low 1.01 | locus YDR318W, strain mcm21, active compounds read low 0.986 | locus YDR334W, strain swr1, active compounds read low 1 | locus YDR335W, strain msn5, active compounds read low 1.01 | locus YDR388W, active compounds read low 0.979 | locus YDR392W, strain spt3, active compounds read low 0.958 | locus YDR502C, strain sam2, active compounds read low 1.02 | locus YEL003W, strain gim4, active compounds read low 1.01 | locus YEL037C, strain rad23, active compounds read low 1.01 | locus YEL061C, strain CIN8 (second series), active compounds read low 1.01 | locus YEL061C, strain CIN8, active compounds read low 1 | locus YER015W, strain faa2, active compounds read low 1 | locus YER016W, strain bim1, active compounds read low 1.01 | locus YER110C, active compounds read low 0.979 | locus YER111C, strain swi4, active compounds read low 1.01 | locus YER155C, strain BEM2 (second series), active compounds read low 1.01 | locus YER155C, strain BEM2, active compounds read low 0.997 | locus YER167W, strain BCK2, active compounds read low 1 | locus YFR010W, strain ubp6, active compounds read low 1.01 | locus YGL078C, strain dbp3, active compounds read low 0.989 | locus YGL086W, strain mad1, active compounds read low 0.999 | locus YGL167C, strain pmr1, active compounds read low 1 | locus YGL173C, strain kem1, active compounds read low 1 | locus YGL227W, strain vid30, active compounds read low 1 | locus YGL240W, strain doc1, active compounds read low 0.996 | locus YGL248W, strain PDE1, active compounds read low 0.986 | locus YGL253W, strain hxk2, active compounds read low 1 | locus YGR078C, strain PAC10, active compounds read low 0.987 | locus YGR135W, strain pre9, active compounds read low 0.998 | locus YGR229C, strain SMI1, active compounds read low 1.01 | locus YGR252W, strain gcn5, active compounds read low 1.13 | locus YHR013C, strain ard1, active compounds read low 1.01 | locus YHR027C, strain rpn1, active compounds read low 1 | locus YHR030C, strain SLT2, active compounds read low 0.994 and 1.03 | locus YHR079C, strain IRE1 (second series), active compounds read low 0.972 | locus YHR079C, strain IRE1, active compounds read low 1.02 | locus YHR094C, strain hxt1, active compounds read low 0.983 | locus YHR129C, strain ARP1, active compounds read low 0.983 | locus YHR142W, strain chs7, active compounds read low 1.01 | locus YHR200W, strain rpn10, active compounds read low 0.988 | locus YIL066C, strain RNR3, active compounds read low 0.994 | locus YIL073C, strain SPO22, active compounds read low 0.998 | locus YIL125W, strain kgd1, active compounds read low 0.999 | locus YIR030C, strain dcg1, active compounds read low 0.984 | locus YJL092W, strain hpr5, active compounds read low 1 | locus YJL095W, strain BCK1 (second series), active compounds read low 1 | locus YJL095W, strain BCK1, active compounds read low 0.98 and 1.03 | locus YJL115W, strain asf1, active compounds read low 0.997 | locus YJL129C, strain trk1, active compounds read low 0.997 | locus YJL134W, strain LCB3, active compounds read low 0.991 | locus YJL154C, strain vps35, active compounds read low 1.01 | locus YJL164C, strain tpk1, active compounds read low 1 | locus YJL166W, strain qcr8, active compounds read low 0.993 | locus YJL168C, strain set2, active compounds read low 0.98 | locus YJL187C, strain SWE1 (second series), active compounds read low 0.979 | locus YJL187C, strain SWE1, active compounds read low 1 | locus YJR043C, strain POL32, active compounds read low 0.979 | locus YJR066W, strain TOR1, active compounds read low 0.984

Reference: PubChem BioAssay AID1159580 (chemical genetic matrix, 2015)
